Experimental data published in the supplement of paper PMC11732987, “Enantioselective OTUD7B fragment discovery through chemoproteomics screening and high-throughput optimisation” (Communications Chemistry, 2025).

Columns and labels:
Test in all cases: log2 ratio of Biotin-Ahx-Ub-VS probe labelling (fragment/DMSO); higher = less target engagement (more negative = stronger competition), active = hit call of the paper (q ≤ 0.05, log2 ratio ≤ -1)
Conditions in all cases: compound concentration: 200 uM; treatment time: 3 h
[1] = target: USP34 (UniProt Q70CQ2)
USP34, sequence (Q70CQ2 whole entry, the tested form may be a part): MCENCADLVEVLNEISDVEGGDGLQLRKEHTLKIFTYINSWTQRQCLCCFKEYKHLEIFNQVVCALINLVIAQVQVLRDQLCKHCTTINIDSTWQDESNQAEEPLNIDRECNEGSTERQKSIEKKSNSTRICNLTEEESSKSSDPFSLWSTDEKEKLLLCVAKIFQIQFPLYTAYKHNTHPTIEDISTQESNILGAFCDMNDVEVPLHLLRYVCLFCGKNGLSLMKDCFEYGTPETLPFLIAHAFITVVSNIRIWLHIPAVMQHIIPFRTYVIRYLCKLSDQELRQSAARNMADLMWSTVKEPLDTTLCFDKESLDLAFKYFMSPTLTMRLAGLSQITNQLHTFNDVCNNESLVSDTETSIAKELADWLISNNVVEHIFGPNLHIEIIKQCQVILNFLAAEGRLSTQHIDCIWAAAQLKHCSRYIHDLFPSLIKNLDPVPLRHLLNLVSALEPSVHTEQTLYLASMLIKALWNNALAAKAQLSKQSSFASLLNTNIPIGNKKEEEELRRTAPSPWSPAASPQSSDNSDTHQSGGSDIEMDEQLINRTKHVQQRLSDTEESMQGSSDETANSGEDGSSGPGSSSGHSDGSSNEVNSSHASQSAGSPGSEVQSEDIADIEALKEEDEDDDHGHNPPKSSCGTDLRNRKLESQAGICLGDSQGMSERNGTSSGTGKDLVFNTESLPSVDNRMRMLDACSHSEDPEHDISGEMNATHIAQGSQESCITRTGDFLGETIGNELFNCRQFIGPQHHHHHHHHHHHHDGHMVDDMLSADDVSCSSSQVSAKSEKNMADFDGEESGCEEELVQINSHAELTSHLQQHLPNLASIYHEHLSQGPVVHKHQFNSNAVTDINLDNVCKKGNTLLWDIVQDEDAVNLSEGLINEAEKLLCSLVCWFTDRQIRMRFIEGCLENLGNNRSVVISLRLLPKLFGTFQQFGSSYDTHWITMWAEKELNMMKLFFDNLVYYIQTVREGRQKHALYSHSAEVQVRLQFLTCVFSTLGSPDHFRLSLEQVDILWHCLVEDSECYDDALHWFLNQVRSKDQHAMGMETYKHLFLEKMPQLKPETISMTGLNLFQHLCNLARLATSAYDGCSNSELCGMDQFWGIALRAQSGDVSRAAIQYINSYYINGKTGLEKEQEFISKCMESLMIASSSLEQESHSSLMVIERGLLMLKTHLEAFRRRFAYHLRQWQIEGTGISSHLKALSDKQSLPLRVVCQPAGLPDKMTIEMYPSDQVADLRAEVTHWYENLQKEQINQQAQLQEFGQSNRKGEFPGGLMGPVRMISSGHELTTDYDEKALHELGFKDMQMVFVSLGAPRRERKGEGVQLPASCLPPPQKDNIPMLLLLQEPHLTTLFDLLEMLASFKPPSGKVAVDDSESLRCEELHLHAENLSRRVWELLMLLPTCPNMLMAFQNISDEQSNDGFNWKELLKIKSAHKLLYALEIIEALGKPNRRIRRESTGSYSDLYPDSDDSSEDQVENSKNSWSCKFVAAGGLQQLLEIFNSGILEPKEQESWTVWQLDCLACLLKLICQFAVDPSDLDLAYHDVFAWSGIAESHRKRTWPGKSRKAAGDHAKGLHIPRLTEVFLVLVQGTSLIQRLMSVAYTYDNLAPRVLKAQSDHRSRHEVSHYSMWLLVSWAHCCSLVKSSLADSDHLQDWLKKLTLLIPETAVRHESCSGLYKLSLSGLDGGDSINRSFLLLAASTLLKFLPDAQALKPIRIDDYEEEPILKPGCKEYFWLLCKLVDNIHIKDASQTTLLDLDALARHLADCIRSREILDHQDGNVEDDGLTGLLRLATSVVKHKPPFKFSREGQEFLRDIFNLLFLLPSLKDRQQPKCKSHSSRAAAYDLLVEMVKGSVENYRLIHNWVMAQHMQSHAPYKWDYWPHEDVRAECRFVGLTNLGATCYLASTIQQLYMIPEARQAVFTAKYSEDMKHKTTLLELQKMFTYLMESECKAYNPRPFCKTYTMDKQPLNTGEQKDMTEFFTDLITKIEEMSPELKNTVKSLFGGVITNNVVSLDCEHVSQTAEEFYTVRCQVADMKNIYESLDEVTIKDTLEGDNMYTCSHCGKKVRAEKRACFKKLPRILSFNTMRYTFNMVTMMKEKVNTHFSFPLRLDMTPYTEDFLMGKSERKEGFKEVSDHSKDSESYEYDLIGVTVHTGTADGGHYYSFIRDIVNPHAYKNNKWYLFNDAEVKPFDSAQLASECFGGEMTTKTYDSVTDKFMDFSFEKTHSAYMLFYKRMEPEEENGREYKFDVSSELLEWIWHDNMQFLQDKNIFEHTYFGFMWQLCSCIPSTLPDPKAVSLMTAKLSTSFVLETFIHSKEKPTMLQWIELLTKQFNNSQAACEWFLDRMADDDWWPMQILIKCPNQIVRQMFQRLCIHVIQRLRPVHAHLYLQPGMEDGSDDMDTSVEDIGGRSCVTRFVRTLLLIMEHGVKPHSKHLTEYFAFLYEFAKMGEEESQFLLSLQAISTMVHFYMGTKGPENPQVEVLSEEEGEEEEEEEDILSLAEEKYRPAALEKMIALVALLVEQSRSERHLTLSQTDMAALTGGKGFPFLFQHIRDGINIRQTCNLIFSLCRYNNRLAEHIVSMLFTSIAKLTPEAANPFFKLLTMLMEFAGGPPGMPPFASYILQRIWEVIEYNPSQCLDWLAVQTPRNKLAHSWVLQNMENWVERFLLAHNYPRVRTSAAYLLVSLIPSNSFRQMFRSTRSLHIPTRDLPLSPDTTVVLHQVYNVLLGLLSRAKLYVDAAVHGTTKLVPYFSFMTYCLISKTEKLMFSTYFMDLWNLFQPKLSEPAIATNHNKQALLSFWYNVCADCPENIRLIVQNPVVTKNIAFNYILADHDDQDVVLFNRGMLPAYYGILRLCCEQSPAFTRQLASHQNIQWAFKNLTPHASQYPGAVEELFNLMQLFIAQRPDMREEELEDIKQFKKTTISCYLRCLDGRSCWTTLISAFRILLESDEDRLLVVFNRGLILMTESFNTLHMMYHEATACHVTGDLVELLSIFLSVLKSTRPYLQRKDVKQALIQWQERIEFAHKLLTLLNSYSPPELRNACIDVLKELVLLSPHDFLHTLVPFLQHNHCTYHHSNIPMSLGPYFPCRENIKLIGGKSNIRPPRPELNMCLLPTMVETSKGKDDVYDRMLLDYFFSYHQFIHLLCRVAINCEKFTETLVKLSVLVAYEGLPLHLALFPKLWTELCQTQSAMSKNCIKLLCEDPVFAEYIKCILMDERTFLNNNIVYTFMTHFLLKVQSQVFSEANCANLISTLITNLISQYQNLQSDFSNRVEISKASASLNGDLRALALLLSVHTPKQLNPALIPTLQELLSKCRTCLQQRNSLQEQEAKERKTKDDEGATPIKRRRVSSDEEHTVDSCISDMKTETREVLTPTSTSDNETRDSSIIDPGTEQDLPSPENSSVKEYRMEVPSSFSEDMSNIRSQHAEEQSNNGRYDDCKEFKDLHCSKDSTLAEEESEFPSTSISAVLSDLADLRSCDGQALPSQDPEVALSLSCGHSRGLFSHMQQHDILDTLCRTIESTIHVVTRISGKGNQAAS
In short: (§1)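 Average log2 ratios of fragment over vehicle were obtained by unpaired t-test from global-median-normalised Spectronaut label-free quantities. Proteins with ≥2 unique peptides were included. HEK293T lysate (495 µg per sample) was treated in triplicate with fragment at 200 µM or vehicle for 3 h, then with Biotin-Ahx-Ub-VS at 0.5 µM final for 1 h, and labelled DUBs were NeutrAvidin-enriched and run by diaPASEF LC-MS/MS.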

[2] = target: T1, USP36 (UniProt Q9P275)
T1 sequence (whole entry): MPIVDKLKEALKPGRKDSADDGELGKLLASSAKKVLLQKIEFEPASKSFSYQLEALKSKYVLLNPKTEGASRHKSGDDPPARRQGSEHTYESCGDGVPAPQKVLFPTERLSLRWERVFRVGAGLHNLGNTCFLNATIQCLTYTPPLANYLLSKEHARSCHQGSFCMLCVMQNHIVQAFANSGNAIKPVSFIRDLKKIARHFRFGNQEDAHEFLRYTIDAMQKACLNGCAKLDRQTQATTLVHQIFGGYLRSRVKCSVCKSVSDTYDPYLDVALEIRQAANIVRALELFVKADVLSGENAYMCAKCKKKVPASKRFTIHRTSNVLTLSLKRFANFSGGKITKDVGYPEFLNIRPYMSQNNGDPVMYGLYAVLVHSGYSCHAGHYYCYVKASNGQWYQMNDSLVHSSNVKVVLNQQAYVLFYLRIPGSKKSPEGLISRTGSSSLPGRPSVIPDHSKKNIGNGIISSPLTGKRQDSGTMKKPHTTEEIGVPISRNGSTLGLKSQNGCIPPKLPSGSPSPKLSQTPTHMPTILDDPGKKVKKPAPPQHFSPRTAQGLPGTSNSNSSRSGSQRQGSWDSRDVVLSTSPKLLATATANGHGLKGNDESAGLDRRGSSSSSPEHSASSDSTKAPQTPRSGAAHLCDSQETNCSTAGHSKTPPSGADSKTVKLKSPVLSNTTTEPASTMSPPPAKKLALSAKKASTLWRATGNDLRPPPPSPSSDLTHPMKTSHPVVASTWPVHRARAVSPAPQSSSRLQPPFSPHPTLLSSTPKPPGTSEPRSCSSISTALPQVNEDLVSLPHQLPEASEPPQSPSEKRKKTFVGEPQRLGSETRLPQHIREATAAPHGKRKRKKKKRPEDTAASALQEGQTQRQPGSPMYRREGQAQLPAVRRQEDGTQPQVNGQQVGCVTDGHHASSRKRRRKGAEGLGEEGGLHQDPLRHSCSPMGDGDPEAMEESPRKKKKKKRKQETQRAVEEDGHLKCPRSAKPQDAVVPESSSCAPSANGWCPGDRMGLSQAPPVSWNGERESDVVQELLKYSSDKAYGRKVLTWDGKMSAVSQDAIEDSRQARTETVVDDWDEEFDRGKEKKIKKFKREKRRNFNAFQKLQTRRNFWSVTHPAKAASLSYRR
In short: as §1

[3] = target: T2, USP38 (UniProt Q8NB14)
T2 sequence (whole entry): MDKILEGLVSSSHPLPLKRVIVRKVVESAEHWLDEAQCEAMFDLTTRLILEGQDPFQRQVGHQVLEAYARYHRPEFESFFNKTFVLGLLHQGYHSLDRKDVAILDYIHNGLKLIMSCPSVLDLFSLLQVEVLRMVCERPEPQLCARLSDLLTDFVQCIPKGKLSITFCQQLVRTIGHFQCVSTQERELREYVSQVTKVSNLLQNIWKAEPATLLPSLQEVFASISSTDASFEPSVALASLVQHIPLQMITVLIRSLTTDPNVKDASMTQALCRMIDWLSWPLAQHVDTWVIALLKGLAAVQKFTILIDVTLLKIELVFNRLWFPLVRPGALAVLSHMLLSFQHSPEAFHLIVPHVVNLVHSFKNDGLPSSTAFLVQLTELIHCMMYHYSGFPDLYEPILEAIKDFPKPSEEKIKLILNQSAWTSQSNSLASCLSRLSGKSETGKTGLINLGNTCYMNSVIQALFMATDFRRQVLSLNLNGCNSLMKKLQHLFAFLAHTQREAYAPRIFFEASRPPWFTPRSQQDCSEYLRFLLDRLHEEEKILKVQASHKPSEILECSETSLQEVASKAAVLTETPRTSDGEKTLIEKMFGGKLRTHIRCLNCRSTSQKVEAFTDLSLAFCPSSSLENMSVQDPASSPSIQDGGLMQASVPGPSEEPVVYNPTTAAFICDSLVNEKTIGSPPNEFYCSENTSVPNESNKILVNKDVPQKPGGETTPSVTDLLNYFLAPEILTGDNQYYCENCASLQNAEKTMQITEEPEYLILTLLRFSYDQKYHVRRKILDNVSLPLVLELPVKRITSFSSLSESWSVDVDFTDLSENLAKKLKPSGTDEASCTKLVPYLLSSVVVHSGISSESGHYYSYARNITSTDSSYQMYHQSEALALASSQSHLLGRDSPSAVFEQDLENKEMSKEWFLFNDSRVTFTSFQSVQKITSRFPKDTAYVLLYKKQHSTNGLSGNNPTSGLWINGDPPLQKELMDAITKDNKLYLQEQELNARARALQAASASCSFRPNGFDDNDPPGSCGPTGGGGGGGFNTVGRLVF
In short: as §1

[4] = target: T3, USP39 (UniProt Q53GS9)
T3 sequence (whole entry): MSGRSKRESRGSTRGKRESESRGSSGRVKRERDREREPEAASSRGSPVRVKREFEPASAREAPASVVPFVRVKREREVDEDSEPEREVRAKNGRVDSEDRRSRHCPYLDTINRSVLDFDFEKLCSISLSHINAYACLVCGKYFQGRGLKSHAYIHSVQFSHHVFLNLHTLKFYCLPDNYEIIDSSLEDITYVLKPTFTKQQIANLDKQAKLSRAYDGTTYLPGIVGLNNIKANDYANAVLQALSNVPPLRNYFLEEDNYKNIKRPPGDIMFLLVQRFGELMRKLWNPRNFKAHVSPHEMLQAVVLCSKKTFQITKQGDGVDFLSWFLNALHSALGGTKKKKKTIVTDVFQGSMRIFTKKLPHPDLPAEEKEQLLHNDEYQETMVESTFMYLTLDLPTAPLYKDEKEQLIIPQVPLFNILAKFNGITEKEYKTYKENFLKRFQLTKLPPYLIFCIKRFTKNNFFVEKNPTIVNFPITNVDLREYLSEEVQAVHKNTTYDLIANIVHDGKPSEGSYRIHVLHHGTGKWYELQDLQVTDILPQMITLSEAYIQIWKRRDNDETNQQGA
In short: as §1

[5] = target: T4, USP4 (UniProt Q13107)
T4 sequence (whole entry): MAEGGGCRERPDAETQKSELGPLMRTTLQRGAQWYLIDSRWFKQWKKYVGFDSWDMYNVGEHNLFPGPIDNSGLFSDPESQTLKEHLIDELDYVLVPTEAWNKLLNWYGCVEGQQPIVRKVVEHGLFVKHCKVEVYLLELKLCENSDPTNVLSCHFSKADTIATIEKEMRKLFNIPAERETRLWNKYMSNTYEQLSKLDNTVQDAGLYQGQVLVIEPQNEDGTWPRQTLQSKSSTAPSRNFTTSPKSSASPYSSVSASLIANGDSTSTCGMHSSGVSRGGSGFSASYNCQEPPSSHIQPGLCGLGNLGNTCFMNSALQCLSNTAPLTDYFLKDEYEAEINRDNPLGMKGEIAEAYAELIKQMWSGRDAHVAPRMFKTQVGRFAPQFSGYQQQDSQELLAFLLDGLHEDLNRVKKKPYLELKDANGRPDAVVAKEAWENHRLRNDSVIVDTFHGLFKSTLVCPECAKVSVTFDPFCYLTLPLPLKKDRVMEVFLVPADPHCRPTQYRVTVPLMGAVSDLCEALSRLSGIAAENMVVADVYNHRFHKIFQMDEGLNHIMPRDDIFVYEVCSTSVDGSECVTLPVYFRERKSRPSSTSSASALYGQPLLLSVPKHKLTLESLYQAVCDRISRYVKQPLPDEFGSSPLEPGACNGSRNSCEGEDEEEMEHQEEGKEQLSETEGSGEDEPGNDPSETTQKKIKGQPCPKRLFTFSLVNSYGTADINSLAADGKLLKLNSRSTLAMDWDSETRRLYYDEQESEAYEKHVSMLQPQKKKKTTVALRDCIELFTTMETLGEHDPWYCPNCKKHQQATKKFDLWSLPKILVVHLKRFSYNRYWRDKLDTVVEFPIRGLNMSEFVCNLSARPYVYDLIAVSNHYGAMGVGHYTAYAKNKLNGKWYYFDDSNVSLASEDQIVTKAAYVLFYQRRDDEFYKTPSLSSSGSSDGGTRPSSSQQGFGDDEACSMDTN
In short: as §1

Measured: log2 ratio of Biotin-Ahx-Ub-VS probe labelling

Cl.O=C(CCl)N1CCn2ncc(O)c2C1
inactive: [1] -0.237 | [2] -0.037 | [3] -0.188 | [4] 0.194 | [5] -0.298
